Results on 40 compounds are retold here after PubChem BioAssay (EPA / NIEHS).

Active and inactive are the calls of the source. Rule for the calls: active = hit-call score of the fitted dose curve at least 0.9, where 1 is the maximum; inactive = score below 0.9.

The nature of this assay: ATG_TGFb_CIS: Attagene CIS-FACTORIAL HepG2 Assay for human Transforming Growth Factor (TGF) (AID 2282967). The note with it: HepG2 Attagene CIS TGFb reporter, mRNA transcription; actives raise or lower the signal. The procedure: ATG_CIS is a cell-based, multiplexed-readout assay that uses HepG2, a human liver cell line, with measurements taken at 24 hours after chemical dosing in a 24-well plate.ATG_TGFb_CIS is one of 52 assay component(s) measured or calculated from the ATG_CIS assay. It is designed to make measurements of mRNA induction, a form of inducible reporter, as detected with fluorescence intensity signals by Reverse transcription polymerase chain reaction (RT-PCR) and Capillary electrophoresis technology.Data from the assay component ATG_TGFb_CIS was analyzed into 1 assay endpoint. This assay endpoint, ATG_TGFb_CIS, was analyzed with bidirectional fitting relative to DMSO as the negative control and baseline of activity. Using a type of inducible reporter, measures of mRNA for gain or loss-of-signal activity can be used to understand the reporter gene at the transcription factor-level as they relate to the gene TGFB1. Furthermore, this assay endpoint can be referred to as a primary readout, because this assay has produced multiple assay endpoints where this one serves a reporter gene function. To generalize the intended target to other relatable targets, this assay endpoint is annotated to the growth factor intended target family, where the subfamily is transforming growth factor beta.
Human liver HepG2 cells are transiently transfected with multiple reporter transcription units (MRTUs) in 6-well plates using FuGene 6 reagent (Roche; 3 ml FuGene/1 mg DNA). The MRTU constructs are regulated by a cis-regulating element (promoter). […] A major difference between the CIS and TRANS system is that in CIS activities of endogenous TFs are measured, whereas the TRANS assay evaluates changes in activities of exogenous, chimeric NR-Gal4 proteins. […] At the end of 24 hour incubation, total RNA was isolated using TriZol reagent (Invitrogen). The isolated RNA is then reverse-transcribed using oligo(dT) primer and Mo-MLV reverse transcriptase (Invitrogen) with DNAse I (Ambion) treatment for 30 min. The one-tenth of the produced cDNA was amplified by PCR using Taq DNA polymerase (Invitrogen) and two reporter sequence-specific primers. The PCR products were fluorescently labeled by primer extension with 6-arboxyfluorescein (6-FAM) 5'-labeled reporter sequence-specific primer (2 min at 95 C, 20 s at 68 C and 10 min at 72 C) and these products were digested with 5U of HpaI (New England Biolabs) for 2h at 37 C. The fragments were purified using Qiaquick PCR columns (Qiagen), analyzed on an ABI 3130xL genetic analyzer (Applied Biosystems) with peak positions identified by using a set of X-rhodamine (ROX)-labeled MapMarker1000 molecular weight standards (BioVentures). The raw capillary electrophoresis data was processed using Attagraph software (Attagene).
`OCCN(CCO)c1ccccc1`: the outcome was inactive.
For the compound `C=CC(C)(C)C`, the compound was classed as inactive.
Regarding `O=C1CCCCCCCCCCC(=O)OCCO1`, the compound was called inactive.
As to `CCCCC(CC)COC(=O)c1ccccc1` (stereo not given), the compound was called inactive.
Same read-out and setting: then `CCCCCCC1(C)CCC(=O)O1` (stereo not given), with “inactive”; and `CCC(C)C=O` (stereo not given), with “inactive”; and `O=Nc1ccc(O)cc1`, with “inactive”.
For `CCO[Si](CCCN=C=O)(OCC)OCC`, the compound was called inactive.
On to `COc1ccc([C@@H]2CC(=O)c3c(O)cc(O[C@@H]4O[C@H](CO[C@@H]5O[C@@H](C)[C@H](O)[C@@H](O)[C@H]5O)[C@@H](O)[C@H](O)[C@H]4O)cc3O2)cc1OC`, for which the result was inactive.
For the compound `N[C@H]1C(O)O[C@H](CO)[C@H](O)[C@@H]1O` (stereo not given in full), the compound was classed as inactive.
In the case of `CC(C)(Oc1ccc(C2CC2(Cl)Cl)cc1)C(=O)O` (stereo not given), the compound was classed as inactive.
Turning to `CCCCCCCOC(=O)CCC`, the result was inactive.
Still for that read-out and setting: then `COC(=O)/C=C/C(C)=C\C=C\C(C)=C\C=C\C=C(C)\C=C\C=C(C)\C=C\C(=O)O`, with “inactive”; and `CO[Si](CCC1CCC2OC2C1)(OC)OC` (stereo not given), with “inactive”.
With `CCCCCCCCCCCCCOP(=O)(O)O`, the compound was called inactive.
`N#[N+]c1ccc2c(S(=O)(=O)[O-])cccc2c1O`: the result was inactive.
Still for that read-out and setting: then `CC1=NC(C)OC1C` (stereo not given), with “inactive”; and `CCOC(=O)CC(C(C)=O)C(C)=O`, with “inactive”; and `O=C1CCCC1`, with “inactive”.
`CCCOC(=O)CCCCC(=O)OCCC`: the compound was classed as inactive.
The same measure, in the same setting: under `CC(=O)OC(C)C` stands “inactive”; under `CC=CC(F)(F)C(F)(F)C(F)(F)F`, “inactive”.
Take `O=C1c2ccccc2C(=O)C1c1nc2ccccc2c(Br)c1O`: the AC50 was 100 µM (active).
Regarding `C[C@]12CCC(=O)C=C1CC[C@@H]1[C@@H]2C(=O)C[C@@]2(C)[C@H]1CC[C@]2(O)C(=O)CO`, the outcome was inactive.
Same read-out and setting: then `CCCCC/C=C\CCC=O`, with “inactive”.
Turning to `CCCCCCCCCCCCCCCC[N+](C)(C)CC`, the compound was classed as inactive.
Take `CCCC(C)CCC(C)=O` (stereo not given): the compound was called inactive.
Same read-out and setting: under `CC(C)(C)C(=O)CCc1ccc(Cl)cc1` stands “inactive”; under `CCCCCCCCCCOC(C)=O`, “inactive”; under `CC1(C)S[C@@H]2[C@H](NC(=O)COc3ccccc3)C(=O)N2[C@H]1C(=O)O`, “inactive”.
For `CNC(=S)NN`, the outcome was inactive.
Turning to `CCN(CCO)c1cccc(C)c1`, the result was inactive.
Take `OC1CCCCCCCCCCC1`: the call was inactive.
Consider `C1CN(SSN2CCOCC2)CCO1`, for which the result was inactive.
In the case of `CC(C)CCCCCOC(=O)CCS`, the call was inactive.
The same measure, in the same setting: under `CO[Si](OC)(OC)c1ccccc1` stands “inactive”; under `CC(C)(c1cc(Br)c(OCCO)c(Br)c1)c1cc(Br)c(OCCO)c(Br)c1`, “inactive”.
On the same count and under the same terms, then `CC(C)(C)C1CCCCC1=O` (stereo not given), with “inactive”; and `O=c1[nH]nc(-c2ccc([N+](=O)[O-])o2)o1`, with “inactive”.
With `O=C(O)C(c1ccc(Cl)cc1)c1ccc(Cl)cc1`, the call was inactive.

A word on the AC50: it is the concentration at which the activity in the assay is half-maximal.
